ANO1 activ: TMEM16A chloride channel activators or potentiators, primary screen, cell-based, HTS. HEK293 TMEM16A/YFP-H148Q/I152L, iodide quench fluorescence; hits give low values. B-score at 10 µM. 340,000 compounds, 0.3% hits. AID 623877, 2012;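 active = fluorescence-ratio B-score plate-corrected deviation score at least 3 library SD below zero, with starting fluorescence score within 5 deviations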;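 note: channel opened by trigger with iodide after compound preincubation; score built on the fluorescence ratio of max minus min over baseline; more negative score means more quench and so TMEM16A activation or potentiation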
KCNK9 block: KCNK9 potassium channel inhibitors, primary screen, HEK293 cells, thallium flux; Potassium channel subfamily K member 9 (Homo sapiens), Q9NPC2; 310,000 compounds, 1.2% hits; AID 488922, 2010; FluxOR thallium flux fluorescence; hits give low values; B-score at 10 µM;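 active = ratio B-score over 3 SD below the library mean, with starting fluorescence within 5 SD of its mean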;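 note: negative B-score means less thallium flux so channel inhibition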
Target sequence (Q9NPC2 whole entry, looked up): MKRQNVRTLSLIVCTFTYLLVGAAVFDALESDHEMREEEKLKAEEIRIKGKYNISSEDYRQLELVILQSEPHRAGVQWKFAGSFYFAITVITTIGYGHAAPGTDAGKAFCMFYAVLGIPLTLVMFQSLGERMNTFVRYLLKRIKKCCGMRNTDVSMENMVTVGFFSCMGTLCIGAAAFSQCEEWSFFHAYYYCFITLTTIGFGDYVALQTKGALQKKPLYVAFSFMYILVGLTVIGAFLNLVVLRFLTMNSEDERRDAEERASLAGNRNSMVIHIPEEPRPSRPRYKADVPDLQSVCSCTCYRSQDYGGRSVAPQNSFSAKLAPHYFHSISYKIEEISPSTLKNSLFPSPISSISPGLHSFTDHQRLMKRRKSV
ANO1 block: TMEM16A chloride channel inhibitors, primary screen, cell-based, HTS | Anoctamin-1 (Mus musculus), Q8BHY3 | HEK293 TMEM16A/YFP iodide influx fluorescence, ionomycin | normalized B-score (activity score, 25-100; higher = stronger inhibition) at 10 µM | 310,000 compounds, 1.2% hits | AID 588511, 2011;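 active = ratio plate-corrected score three or more library SD toward inhibition, starting fluorescence score within five deviations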;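 note: score derived from kinetic fluorescence span divided by baseline fluorescence per well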
Kir21 block: inhibitors of mouse Kir2.1 inward-rectifier potassium channel. HEK293-Kir2.1, FluxOR thallium flux fluorescence; hits give low values. B-score at 10 µM. AID 1672, 2009. 310,000 compounds, 0.85% hits;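 active = fluorescence ratio B-score at or below minus 3 SD of library scores, with starting-brightness B-score within 2 SD, cut at about -4.2 in these data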;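 note: channel flux triggered by added potassium and thallium sulfate stimulus; B-score of peak minus minimum fluorescence over baseline after thallium stimulus; more negative B-score means stronger Kir2.1 block with less thallium influx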
KCNK3 block: human KCNK3 channel inhibitors, primary screen, CHO cells, FluxOR thallium flux, B-score. Potassium channel subfamily K member 3 (Homo sapiens), O14649. FluxOR fluorescence; hits give low values. B-score at 10 µM. 340,000 compounds, 0.84% hits. AID 602410, 2012;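 active = B-score under library mean minus 4 SD, starting fluorescence ratio at most library mean plus 5 SD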;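 note: more negative B-score means stronger inhibition of thallium flux through KCNK3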
KCNK9 inh conf: KCNK9 potassium channel inhibitors, confirmation, HEK293 cells, thallium flux, duplicate; shares compounds with KCNK9 block; FluxOR thallium flux fluorescence; inhibition, % at 10 µM; 4,900 compounds, 43% hits; AID 492992, 2010;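 active = thallium signal inhibited by more than 5 SD of the compound-free buffer control wells, on both duplicate plates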;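 note: 0% = assay buffer control wells without compound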
Kir21 sel: mouse Kir2.1 channel inhibition, confirmation, selectivity assay for KCNK9 modulator project, cell-based, HEK293, thallium flux; shares compounds with KCNK9 block; AID 492993, 2010; inhibition, % at 10 µM; Kir2.1 cells, FluxOR thallium flux fluorescence; 4,900 compounds, 4% hits;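 active = thallium signal drop more than 5 SD beyond the mean of the no-compound control wells, seen in both duplicate plates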;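 note: signal is fluorescence rise after thallium addition divided by baseline fluorescence; plate controls were assay buffer only for no effect and full block by chlorpromazine control for full effect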
KCNK9 uninduced: thallium flux in non-induced HEK293 cells, confirmation, counter-screen for KCNK9 inhibitor project, cell-based, second counter screen, non-induced KCNK9-HEK293 | shares compounds with KCNK9 block | AID 492997, 2010 | 4,900 compounds, 40% hits | inhibition, % at 10 µM | FluxOR thallium flux;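 active = thallium signal drop beyond 5 SD of the untreated control mean, on both duplicate plates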;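 note: plate controls were buffer only IC0 wells for no effect and SID17386958 at its maximal inhibitory level for full effect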
* hit, by the source's call. This is a sample that favours compounds with a hit; in the whole collection about 3.5% have one here.

What do the screens show for `CCC(=O)NC(=S)NNC(=O)c1ccc(O)cc1`?
ANO1 activ: inactive; KCNK9 block: -8.2*; ANO1 block: inactive; Kir21 block: -0.84; KCNK3 block: inactive; KCNK9 inh conf: inactive; Kir21 sel: inactive; KCNK9 uninduced: 27%*

How did COC(=O)c1ccc(-n2c(C)ccc2-c2ccccc2)cc1 do in these assays?
ANO1 activ: inactive; KCNK9 block: inactive; ANO1 block: inactive; Kir21 block: -1.5; KCNK3 block: inactive

How did COc1ccc(OC)c(C(c2nnnn2C2CCCC2)N2CCN(c3ccccc3)CC2)c1 (configuration not stated) do in these assays?
ANO1 activ: inactive; KCNK9 block: -8.6*; ANO1 block: inactive; Kir21 block: 0.09; KCNK3 block: inactive; KCNK9 inh conf: 58%*; Kir21 sel: inactive; KCNK9 uninduced: 43%*

Results for COc1ccccc1C(=O)NC(=O)COC(=O)CNC(=O)c1ccccc1F ?
ANO1 activ: inactive; KCNK3 block: inactive

Results for Cc1ccc(C(=O)N/N=C2\SCC(=O)N2c2cc(C)ccc2C)cc1 ?
ANO1 activ: inactive; KCNK9 block: inactive; ANO1 block: inactive; Kir21 block: 0.83; KCNK3 block: inactive; KCNK9 inh conf: inactive; Kir21 sel: inactive; KCNK9 uninduced: inactive

What do the screens show for `CCCNC(=O)Nc1cc(S(=O)(=O)CC)ccc1O`?
ANO1 activ: inactive; KCNK9 block: inactive; ANO1 block: inactive; Kir21 block: 0.62; KCNK3 block: inactive

Results for C[C@H](NC(=O)N1CCn2c1nc1ccccc12)C(=O)N1CCCCC1 ?
ANO1 activ: inactive; KCNK9 block: inactive; ANO1 block: inactive; Kir21 block: 0.49; KCNK3 block: inactive

What do the screens show for `Cc1noc(C)c1C(=O)N1CCN(c2ccc(OCc3ccccc3)cc2)CC1`?
ANO1 activ: inactive; KCNK9 block: inactive; ANO1 block: inactive; Kir21 block: 0.26; KCNK3 block: inactive

How did COc1cc(C(=O)Nc2ccc(NC(=O)c3ccccc3Cl)nc2)cc(OC)c1OC do in these assays?
ANO1 activ: inactive; KCNK9 block: inactive; ANO1 block: inactive; Kir21 block: 0.11; KCNK3 block: inactive

Results for O=C(/C=C/c1ccc(Br)o1)Nc1nnc(C2CC2)s1 ?
KCNK9 block: inactive; ANO1 block: inactive; Kir21 block: -0.83

How did c1ccc(-c2nc(NCc3ccco3)c3oc4ccccc4c3n2)cc1 do in these assays?
ANO1 activ: inactive; KCNK9 block: -8.7*; ANO1 block: inactive; Kir21 block: -0.22; KCNK3 block: inactive; KCNK9 inh conf: 38%*; Kir21 sel: inactive; KCNK9 uninduced: 35%*

Results for O=C(Nc1cccc(S(=O)(=O)N2CCCC2)c1)c1ccco1 ?
ANO1 activ: inactive; KCNK3 block: inactive

Results for CCCCOC(=O)Nc1sc2c(c1C(=O)OC)CCC2 ?
ANO1 activ: inactive; KCNK9 block: inactive; ANO1 block: inactive; Kir21 block: -0.19; KCNK3 block: inactive
